Compounds with a hit are over-represented: about 2.4% of the library has one in this group of screens.
WRN helicase inh: blocks human WRN helicase | AID 651768 | Q14191 | WRN helicase unwinding, fluorescent forked duplex, kinetic | Potency, µM (highest dose often 114 µM), for the others: at the highest dose activity change, negative = inhibition, actives largely listed as inhibitors | 0.46% of 360,000 active; note: % is set by controls: 0 for no effect and ±100 for the full control effect; nearly all actives have a fitted effect of over 55% in size
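Kinetic fluorescence helicase assay: unwinding of a quenched forked DNA duplex (100 nM final) with 2 mM ATP final raises red fluorescence (525/598 nm). Compounds sat 15 min at room temperature with 20 nM WRN beforehand.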
POLI inh: inhibitors of human DNA polymerase iota; Q9UNA4; Pol iota fluorescent replication assay, 10 min; Potency, µM (series often up to 115 µM), inactives show top-dose activity, negative = inhibition, actives largely listed as inhibitors; 1% of 390,000 active; AID 588590
Target sequence (Q9UNA4 whole entry, looked up): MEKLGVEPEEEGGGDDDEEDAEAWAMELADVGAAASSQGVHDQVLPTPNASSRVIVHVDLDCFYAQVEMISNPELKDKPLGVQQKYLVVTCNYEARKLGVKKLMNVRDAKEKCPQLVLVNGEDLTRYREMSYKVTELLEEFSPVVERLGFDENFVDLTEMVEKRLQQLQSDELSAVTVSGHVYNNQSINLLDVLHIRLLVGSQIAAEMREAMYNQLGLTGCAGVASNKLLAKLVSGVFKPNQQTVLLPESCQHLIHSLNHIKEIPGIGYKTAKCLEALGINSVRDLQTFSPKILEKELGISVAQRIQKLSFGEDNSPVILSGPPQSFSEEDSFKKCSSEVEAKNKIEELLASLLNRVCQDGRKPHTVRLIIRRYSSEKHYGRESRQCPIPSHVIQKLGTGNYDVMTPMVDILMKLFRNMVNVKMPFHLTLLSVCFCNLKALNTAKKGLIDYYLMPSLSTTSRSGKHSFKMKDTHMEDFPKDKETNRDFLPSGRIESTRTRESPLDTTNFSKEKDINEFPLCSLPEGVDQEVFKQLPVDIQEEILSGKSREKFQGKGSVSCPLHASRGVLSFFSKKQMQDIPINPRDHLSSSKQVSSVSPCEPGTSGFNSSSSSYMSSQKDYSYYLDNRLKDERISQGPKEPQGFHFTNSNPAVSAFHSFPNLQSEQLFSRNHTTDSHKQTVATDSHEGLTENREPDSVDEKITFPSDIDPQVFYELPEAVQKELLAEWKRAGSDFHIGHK
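Pol iota at 10 nM preincubated 15 min with compounds at room temperature; reaction started with fluorescent substrate, 50 nM final. Fluorescence read kinetically at 0 and 10 min; buffer-only wells as negative control.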
POLB inh: inhibitors of human DNA polymerase beta; 1.3% of 340,000 active; Pol beta primer extension/strand displacement, fluorescence kinetic; Potency, µM (series often up to 114 µM), inactives show top-dose activity change, negative = inhibition, actives largely listed as inhibitors; note: % is set by controls: 0 for no effect and ±100 for the full control effect
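Pol beta (10 nM) was preincubated with compound for 15 min at room temperature. The reaction was then started with 50 nM substrate and read immediately and after a further 10 min at room temperature.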
FEN1 inhibitor: blocks human flap endonuclease 1; P39748; Recombinant FEN1 flap cleavage, fluorescence, 15 min; Potency, µM (doses to about 114 µM), inactives show at the highest dose activity change, negative = inhibition, hits mostly inhibitors; 0.35% of 390,000 active; AID 588795; note: % is set by controls: 0 for no effect and ±100 for the full control effect; nearly all actives have a fitted effect of over 65% in size
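Enzyme 10 nM, 15 min RT preincubation with compound; start with substrate 50 nM final; reads at 0 and 15 min; qHTS titration, four-parameter Hill fit.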
POLH inh: inhibitors of human DNA polymerase eta. Q9Y253. recombinant Pol eta, fluorescent DNA replication assay. Potency, µM (series often up to 114 µM), inactives show at the highest dose activity change, negative = inhibition, actives largely listed as inhibitors. 1.2% of 390,000 active. AID 588591; note: % is set by controls: 0 for no effect and ±100 for the full control effect
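Pol eta at 10 nM preincubated with compounds 15 min at room temperature; reaction started with fluorescent substrate (50 nM final) and read kinetically at 0 and 10 min.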
Pol kappa inh: inhibitors of human DNA polymerase kappa; Potency, µM (doses to about 107 µM), for inactives: at the highest dose activity, negative = inhibition, usual class: inhibitors; purified Pol kappa, fluorescent DNA synthesis assay, 10 min; 0.53% of 400,000 active; note: % is set by controls: 0 for no effect and ±100 for the full control effect
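10 nM Pol kappa preincubated 15 min at room temperature with compounds, then reaction started with substrate at 50 nM final. Fluorescence read kinetically at 0 and 10 min; buffer-only wells served as negative control.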
* marks the source's active call; other numbers are inactive results; ? = inconclusive; . = no result given; [ ] = remark or other dose. Calls come from the whole dose curve; as a rule, active = well fitted curve in the direction sought with a large enough effect; inconclusive = small, poorly fitted or top-dose-only effect, or another doubt; inactive = no such curve, though single readings can be large; an effect the other way counts as inactive or inconclusive. Potency is the fitted concentration of half-maximal effect.

SMILES	WRN helicase inh	POLI inh	POLB inh	FEN1 inhibitor	POLH inh	Pol kappa inh
O=C(O)C1Cc2ccccc2CN1C(=O)COc1ccc(Cl)cc1 (configuration not stated)	-6%[11.6 µM]	-17%	-27%	-1%	32µM*	-20%
COc1cc2c(C(=O)N3CCN(c4cccc(C(F)(F)F)c4)CC3)cn(CC(C)C)c(=O)c2cc1OC	.	89µM*	-5%	-23%	-21%	-13%[60.1 µM]
CCCCCSc1nc2sc3c(c2c(=O)n1-c1ccccc1)CCN(C(C)=O)C3	.	-4%	7%	-5%	-16%	-14%
COc1cccc(NC(=O)Cn2nnc(C(=O)NCc3ccc4c(c3)OCO4)c2N)c1	6%[11.6 µM]	50µM*	-29%	15%	-14%	-20%
CCN1CCN(c2cc(C)c3cc(NC(=O)c4cc(OC)c(OC)c(OC)c4)ccc3n2)CC1	.	-24%	?	-33%	?	-13%[60.1 µM]
COC(=O)CC1Oc2ccc(Cl)cc2-n2cc(-c3ccc(C)cc3)nc21 (configuration not stated)	.	12%	6%	9%	7%	-15%
O=C(NNC(=O)c1ccc2ccccc2c1)Nc1ccc(F)cc1	2%	?	45µM*	-5%	-15%	-3%
CC(C)CCN(Cc1ccco1)C(=O)c1cc2c(Cl)nc3ccccc3c2s1	.	40%	3%	0%	-25%	-4%
COc1cccc(NC(=O)CSc2nc3c(c(-c4ccco4)c2C#N)CCCC3)c1	0%	-13%[58.9 µM]	-28%	-5%	-10%	-15%
O=C(CSc1nc(O)cc(=O)[nH]1)Nc1ccc2c(c1)CCC2	?	16µM*	?	?	-17%	79µM*
CCN(CC)c1ccc(NS(=O)(=O)c2cc3[nH]c(=O)c(=O)[nH]c3cc2C)c(C)c1	.	?	50µM*	1%	-24%	?
Brc1cccc(C2Nc3cccc4cccc(c34)N2)c1	-13%	11%	?	-6%	-7%	-14%
Cc1ccc(C(=O)Nc2cccc(C(F)(F)F)c2)cc1NC(=O)c1nccn1C	-5%	?	40µM*	6%	12%	-20%
O=C(CSc1nnc(-c2ccco2)o1)N1CCN(c2ccccc2)CC1	-30%	67%	?	4%	-6%	3%
O=C(O)C1(C(=O)O)CCCC1	4%	-13%	.	5%	-5%	-6%
Cc1ccc2c(c1)-c1c(cnn1CC(=O)N1CCN(c3cccc(C(F)(F)F)c3)CC1)CO2	.	17%	-10%	-19%	-12%	-14%
O=C(O)Cn1c(CCS(=O)(=O)c2ccc(Br)cc2)nc2ccccc21	?	74%	14µM*	3%	20µM*	-36%
O=C(O)c1[nH]c2ccccc2c1C(c1ccccc1)c1c(C(=O)O)[nH]c2ccccc12	-16%	-24%	?	-4%	-16%	-36%
CCOc1ccc(S(=O)(=O)NCC(c2ccc(N(C)C)cc2)N2CCCC2)cc1 (configuration not stated)	.	10%	-12%	-6%	-14%	-1%[60.1 µM]
COc1ccc2c(c1)-c1nc(/N=C/c3ccc(O)c(OC)c3)sc1CC2	79µM*	4%	15%	-14%	-13%	-14%
O=C(O)C1Nc2c(Cl)cc(Cl)cc2C2C=CCC12 (configuration not stated)	10µM*	4µM*	?	22µM*	2.8µM*	8.9µM*
Cc1ccc(-c2nc3ncccc3o2)cc1NC(=O)c1ccc([N+](=O)[O-])o1	4%	-2%	-6%	-21%	-10%	-10%
CCN1CCN(c2cc(N3CCN(C(=O)c4ccco4)CC3)c3c4c(onc24)-c2ccccc2C3=O)CC1	152%	28µM*	-2%	?	-12%	-17%
COc1ccc(N(C(=O)c2ccc(OC)c(OC)c2)S(=O)(=O)c2ccc(Cl)cc2)cc1	.	89µM*	-2%	89µM*	-16%	79µM*
O=C(Cn1cc(COc2ccc(Br)cc2[N+](=O)[O-])nn1)c1ccc(O)cc1	-5%	4.5µM*	.	0%	-9%	0%
SMILES	WRN helicase inh	POLI inh	POLB inh	FEN1 inhibitor	POLH inh	Pol kappa inh
NC(=O)[C@@H]1CCCNc2c(I)cc([N+](=O)[O-])cc2C(=O)N[C@@H](CO)C(=O)N[C@@H](Cc2ccc(O)cc2)C(=O)N1	-8%	-5%	-12%	-3%	-3%	12%
CCC(=O)Nc1ccc(NC(=S)NC(=O)/C=C/c2ccco2)cc1	-11%	?	-27%	2%	?	-24%
COc1ccc(-n2nc3c(N4CCCC(C(=O)NCc5ccc(C)cc5)C4)nnc(C)c3c2C)cc1 (configuration not stated)	.	10%	16µM*	?	?	-11%[60.1 µM]
O=C1c2ccccc2C(=O)c2c1cccc2N1CCCC1	?	?	0%	?	-20%	-20%
CC(NS(=O)(=O)c1ccccc1)C(=O)NCc1ccco1 (configuration not stated)	-10%[11.6 µM]	40µM*	?	9%	?	?
Cc1ccc(-n2c(SCC(=O)Nc3ccc4c5c(cccc35)CC4)nc(O)cc2=O)cc1	-15%	-28%	35µM*	-5%	-12%	-24%
CNc1ccc(Br)cc(C(=O)/C=C/c2ccc(Cl)cc2Cl)c1=O	-10%[11.6 µM]	?	32µM*	-21%	50µM*	-25%
CC1CCCN(C(=S)SCC(=O)c2cc(Br)cc(Br)c2O)C1 (configuration not stated)	89µM*	22µM*	16µM*	50µM*	-17%	25µM*
CCCCC1=CC2=CC(=O)C(C)(OC(=O)CC)C(=O)C2=CN1Cc1ccc(OC)cc1 (configuration not stated)	2%	0%	-8%	-16%	10%	-18%
O=S1(=O)Nc2c(cc(Cl)c3ccc(Cl)nc23)-c2ccccc21	.	?	.	?	.	79µM*
COC(=O)c1cccnc1-n1c(=O)c2cccnc2n(CC(=O)Nc2ccccc2F)c1=O	.	1%	24%	16%	-9%	-7%
CC(C)(C)OC(=O)N1CCC(c2c(C(=O)Nc3ccc4c(c3)OCCO4)cnn2-c2ccccc2)CC1	.	-4%	13%	-16%	-4%	0%
Cc1ccc(C)c(/C(O)=C2/C(=O)C(=O)N(CCN3CCOCC3)C2c2ccco2)c1 (configuration not stated)	-32%	?	7.1µM*	-19%	22µM*	?
COC(=O)/C(C(C)=O)=C(\C=C\N(C)C)N(C)C	-8%	24%	17%	0%	-8%	-3%
O=C(N/N=C/c1ccoc1)c1ccc(Br)cc1	-3%	?	40µM*	-11%	-4%	-11%
Cc1cc(C(=O)CSc2nnc(-c3ccccc3)n2-c2ccccc2)c(C)n1-c1ncn[nH]1	?	?	40µM*	-33%	20µM*	?
CCOC(=O)c1c(NS(=O)(=O)Cc2ccccc2)sc2c1CCCC2	-13%	-4%	16%	0%	-11%	-3%
CC1=C(C(=O)OC2CCCC2)C(c2ccccc2C(F)(F)F)CC(=O)N1 (configuration not stated)	.	15%	-16%	13%	-21%	-12%
CCc1ccc(CNc2ccc(O)cc2)cc1	45µM*	2.8µM*	?	-4%	25µM*	-18%
COc1ccc(-c2nnc(SCC(=O)Nc3cccc(F)c3)s2)cc1	.	-10%	35µM*	18%	-6%	-13%[60.1 µM]
Cc1cc(C)nc(SCc2ccc(C(=O)N/N=C/c3ccco3)cc2)n1	7%	100%	14µM*	-1%	-4%	-3%
CC1=CCC(C(C)(C)O)CC1 (configuration not stated)	.	.	.	.	.	-3%[60.1 µM]
